Results on 26 molecules are retold here after PubChem BioAssay (NCI).

The panel holds about 83,000 compounds, 20% with a hit somewhere; the sample as a whole holds those more often.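 Testing used 96-well plates and a 48-hour single-concentration exposure. Example: -40 means 40% of the starting cells died.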 A number with no mark means an inactive call. Active and inactive are the calls of the source. Rule for the calls: active = growth percent below 10; inactive = the rest.

The experiment relates to MDA-MB-468 breast. In words: NCI-60 one-dose screen, 48 h (100 = growth as untreated, 0 = no growth, -100 = all killed). To be noted: 10 µM unless noted.
On to `C/C=C(\C)C(C(=O)NC1CCCCC1)N(C(=O)C1CCc2cc(F)ccc2O1)c1ccc([N+](=O)[O-])cc1` (stereo unspecified), for which the growth is 85.6%.
With `CCC(N)(C(=O)O)c1ccc(F)cc1` (stereo unspecified), the growth was 105%.
In the case of `CC1CN(C(C)C)C(=S)N(c2ccccc2)C1=O` (stereo unspecified), the growth is 84.3%.
As to `NC(=O)C1(N2CCCCC2)CCN(CCCC(=O)c2ccc(F)cc2)CC1`, the growth is -10.6% (active).
For the molecule `CC(=O)Nc1ccc(NC(=O)Nc2cccc(-c3nc(-c4ccc(NC(=O)c5cccs5)cc4Cl)no3)c2)cc1C(F)(F)F`, the growth is -77.7% (active).
With `C#C[C@]1(O)CC[C@H]2[C@@H]3CC=C4c5sc(Nc6ncccc6C)nc5CC[C@]4(C)[C@H]3CC[C@@]21C`, the growth is -8.36% (active).
Turning to `CCCCc1ccc(C(N)=O)nc1`, the growth was 85%.
Take `O=C(/C=C/c1cc(Cl)ccc1Cl)Nc1ncc(Cc2ccc(Cl)cc2)s1`: the growth was 23.8%.
Regarding `N#C/C(=C\c1c(-c2ccccc2)[nH]c2ccccc12)C(=O)c1ccccc1`, the growth was 86.9%.
Consider `O=C1/C=C/[C@@H](O)[C@@H]2C[C@@H](O)C[C@H]2/C=C/CCC[C@H](C(F)(F)F)O1`, for which the growth is -69.1% (active).
For `C#CCOc1ccc2ncnc(N3CCN(C(=O)CCl)CC3)c2c1` the value was -9.23% [8.25 µM] (active); for `O=S(=O)(Nc1nccs1)c1ccc(Nc2nc(-c3ccncc3)cs2)cc1`, 101%.
Consider `COc1cc(C2=NN(C=O)C(c3cccc(Nc4ccnc5cc(Cl)ccc45)c3)C2)cc(OC)c1OC` (stereo unspecified), for which the growth was 59.2%.
The figure for `O=c1nc(Nc2cccc(Cl)c2)oc2cc(Cl)oc(=O)c12` is 75.1%; for `C=C1C(=O)O[C@H]2[C@H]1CC/C(COC(=O)CCSCCC(=O)OC/C1=C/CC[C@@]3(C)O[C@H]3[C@H]3OC(=O)C(=C)[C@@H]3CC1)=C\CC[C@@]1(C)O[C@@H]21` it is -23.6% (active); for `COC(=O)c1ccc2[nH]c(O)c(C(=Nc3ccc(N(C)C(=O)CN4CCN(C)CC4)cc3)c3ccc(OC)cc3)c2c1` it is 64.5%.
Consider `COc1cccc(-c2nn(-c3ccccc3)cc2-c2ccnc(NCCNS(=O)(=O)c3ccc(Cl)cc3)c2)c1`, for which the growth was 16.9%.
Take `C#CC(C)(O)c1ccc(Cl)cc1` (stereo unspecified): the growth was 94.5%.
Consider `COc1ccc2c(Nc3ccc(NS(C)(=O)=O)cc3)c3ccccc3nc2c1`, for which the growth is -59.5% (active).
As to `O=C(NNc1nc2cc(F)c(F)cc2n2cccc12)c1ncccn1`, the growth was 3.66% (active).
With `O=C(CC(NC(=O)OCc1ccccc1)C(=O)OCc1ccccc1)OCc1ccccc1` (stereo unspecified), the growth was 112%.
The figure for `COc1ccc(S(=O)(=O)Oc2ccc(-c3sc4cc(OS(=O)(=O)c5ccc(OC)cc5)ccc4c3C(=O)c3ccc(OCCN4CCCCC4)cc3)cc2)cc1` is 94.3%.
Consider `CC12CCC(/C(=C/NNc3ccc([N+](=O)[O-])cc3[N+](=O)[O-])C1=O)C2(C)C` (stereo unspecified), for which the growth is 45%.
For the molecule `C[C@@H]1C[C@H]2C(=O)O[C@@H](C)C(NC(=O)[C@H](Cc3cc(F)cc(F)c3)NC(=O)Nc3ccc(C4CC4)cc3F)C(=O)N3CCC[C@H]3C(=O)N3CCCC[C@H]3C(=O)N[C@@H](CO)C(=O)N2C1` (stereo partly specified), the growth was -18.1% (active).
`O=C1Nc2ccc(Cl)cc2/C1=C/c1ccc(OCc2ccc(F)cc2)cc1`: the growth is 97.3%.
`CC(C)c1nc(N(C)S(C)(=O)=O)nc(-c2ccc(F)cc2)c1/C=C/[C@@H](O)C[C@@H](O)CC(=O)O`: the growth is 99.4%.
